± gives the standard deviation of the averaged measurements.

For assay [1], the system named is DLD1. The experiment in a line: cell viability (CellTiter-Glo) relative to plate median (fraction of plate median); higher = more viable cells. The settings on record: 5 µM; treatment time 24 h; reporter: 7TFP. The gist of the method:
(§1)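 Colorectal cancer cell lines stably transduced with lentiviral TCF/Wnt firefly luciferase reporters (7TFP or TCF4/Wnt) were seeded in 384-well plates. 24 h later they received library compounds at a final 5 µM for 24 h. Parallel plates were read for firefly luciferase or CellTiterGlo luminescence on a Tecan F500 reader. Each well's signal was normalised to the plate median (webcellHTS2, additive, no log transformation), and the mean of two independent replicates is reported.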

A further assay relates to HCT116. The assay is described as above. The settings on record: 5 µM; treatment time 24 h; reporter: TCF4/Wnt. The gist of the method: as §1
For assay [2], the system named is SW480. Described as above. The conditions noted are these: 5 µM; treatment time 24 h; reporter: 7TFP. The gist of the method: as §1
Assay [3] concerns DLD1. The experiment in a line: TCF/Wnt firefly luciferase reporter signal relative to plate median (fraction of plate median); higher = higher Wnt reporter signal. The conditions noted are these: 5 µM; treatment time 24 h; reporter: 7TFP. The gist of the method: as §1
Assay [4] relates to SW480. The assay is described as above. The conditions noted are these: 5 µM; treatment time 24 h; reporter: 7TFP. The gist of the method:
as §1

For `c1ccc2c(c1)[nH]c1cnccc12`, the cell viability was found to be 0.956 ± 0.041 in the assay with DLD1 [1], 1.01 ± 0.021 in the assay with HCT116 and 0.9715 ± 0.005 with SW480 [2]. Further, the results for the “TCF/Wnt firefly luciferase reporter signal” value in the assay on DLD1 [3] and with SW480 [4] were 0.892 ± 0.19 and 0.879 ± 0.065, respectively.

Take `CN[C@@H]1[C@@H](O)[C@@H](O[C@@H]2[C@@H](O)[C@H](O[C@H]3O[C@H]([C@@H](C)O)[C@@H](O)[C@H](O)[C@H]3N)[C@@H](N)C[C@H]2N)OC[C@]1(C)O`: the cell viability in the assay on DLD1 [1] is 1.075 ± 0.0071; with HCT116, 1.04 ± 0.035; in the assay with SW480 [2], 1.08 ± 0.071. Moreover, the “TCF/Wnt firefly luciferase reporter signal” value in the assay with DLD1 [3] is 0.964 ± 0.12; in the assay on SW480 [4] it was 1.08 ± 0.085.

Take `C[C@@H]1CC[C@]2(NC1)O[C@H]1C[C@H]3[C@@H]4CC=C5C[C@@H](O)CC[C@]5(C)[C@H]4CC[C@]3(C)[C@H]1[C@@H]2C`: the results for the cell viability in the assay on DLD1 [1], in the assay with HCT116 and with SW480 [2] were 0.943 ± 0.011, 0.904 ± 0.035 and 0.957 ± 0.044, respectively. In addition, the results for the “TCF/Wnt firefly luciferase reporter signal” value in the assay with DLD1 [3] and with SW480 [4] were 0.963 ± 0.037 and 0.978 ± 0.016, respectively.

With `NCC(=O)c1ccccc1`, the cell viability in the assay on DLD1 [1] stood at 0.981 ± 0.11; with HCT116, 0.999 ± 0.059; with SW480 [2], 0.983 ± 0.018. Moreover, the “TCF/Wnt firefly luciferase reporter signal” value in the assay with DLD1 [3] worked out at 0.851 ± 0.14; with SW480 [4] it was 0.917 ± 0.2.

With `COc1cc2c3cc1Oc1c(OC)c(OC)cc4c1[C@@H](Cc1cccc(c1)Oc1ccc(c(O)c1)C[C@@H]3N(C)CC2)N(C)CC4`, the cell viability with DLD1 [1] came to 1.03 ± 0.045; in the assay on HCT116, 1 ± 0.028; in the assay on SW480 [2], 1.12 ± 0.05. The “TCF/Wnt firefly luciferase reporter signal” value was 0.9605 ± 0.00071 in the assay with DLD1 [3] and 1.12 ± 0.064 with SW480 [4].

As to `CC[C@@H](CO)NC(=O)[C@@H]1C=C2c3cccc4[nH]cc(c34)C[C@H]2N(C)C1`, the cell viability in the assay with DLD1 [1] is 0.968 ± 0.045; in the assay with HCT116, 1.02 ± 0.028; in the assay on SW480 [2], 0.957 ± 0.054. The “TCF/Wnt firefly luciferase reporter signal” value worked out at 1.04 ± 0.028 with DLD1 [3] and 1.075 ± 0.0071 in the assay on SW480 [4].

In the case of `COC(C)(C)CCC[C@H](C)C/C=C/C(C)=C/C(=O)OC(C)C`, the values for the cell viability with DLD1 [1], in the assay on HCT116 and with SW480 [2] were 0.948 ± 0.1, 1.02 ± 0.014 and 0.972 ± 0.083, respectively. Further, the “TCF/Wnt firefly luciferase reporter signal” value was 0.968 ± 0.12 in the assay with DLD1 [3] and 0.787 ± 0.08 with SW480 [4].

For the compound `CC(=O)NC1CCSC1=O` (stereo not given), the cell viability in the assay on DLD1 [1] is 1.03 ± 0.055; with HCT116, 1.01 ± 0.019; in the assay on SW480 [2] it was 1.03 ± 0.028. In addition, the “TCF/Wnt firefly luciferase reporter signal” value in the assay with DLD1 [3] was found to be 1.02 ± 0.12; with SW480 [4], 0.902 ± 0.12.

Take `c1ccc2nc(N3CCNCC3)ccc2c1`: the cell viability in the assay with DLD1 [1] came to 0.9935 ± 0.0092; in the assay with HCT116 it was 1.02 ± 0.081; in the assay on SW480 [2], 0.974 ± 0.025. The “TCF/Wnt firefly luciferase reporter signal” value worked out at 1.02 ± 0.15 in the assay on DLD1 [3] and 0.932 ± 0.028 in the assay with SW480 [4].

Consider `CC(C)(C)NCC(O)c1cc(Cl)c(N)c(Cl)c1` (stereo not given), for which the cell viability in the assay on DLD1 [1] came to 1.01 ± 0.024; with HCT116, 1.03 ± 0.05; in the assay on SW480 [2], 0.922 ± 0.012. Further, the “TCF/Wnt firefly luciferase reporter signal” value in the assay with DLD1 [3] was determined as 0.97 ± 0.038; in the assay with SW480 [4], 0.942 ± 0.0071.

Regarding `CC(=O)CC1CCCCN1` (stereo not given), the cell viability was 0.961 ± 0.055 in the assay on DLD1 [1], 1.03 ± 0.043 with HCT116 and 0.993 ± 0.0099 in the assay with SW480 [2]. Also, the “TCF/Wnt firefly luciferase reporter signal” value in the assay on DLD1 [3] turned out to be 0.92 ± 0.09; in the assay with SW480 [4], 0.977 ± 0.018.

For the origin of these results see the supplement of paper PMC6522484.
